PP5 inh – PP5 phosphatase inhibitors, primary screen, biochemical, fluorescence; Serine/threonine-protein phosphatase 5 (Homo sapiens), P53041; purified PP5c, OMFP substrate fluorescence; inhibition, % at 6.7 µM; 0.18% of 320,000 active; AID 1987, 2009;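 active = inhibition above the campaign's mean inhibition across all tested compounds plus 3 SD, cut at about 9.5% in these data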;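 note: 0% = DMSO only and 100% = 100 µM cantharidin control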
Beta apoptosis – inhibitors of cytokine-induced beta cell apoptosis, primary screen, luminescence | protection from apoptosis, % (test concentration not listed) | AID 435005, 2010 | INS-1E cytokine-induced death, ATP luminescence, 48 h; percent of positive-control rescue, neutral wells zero | 0.8% of 300,000 active;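 active = Every replicate reaches about 75%, or at least half do and their mean reaches it too, limit read from the data; inconclusive = At least half of replicates reach the limit but their mean does not; inactive = Under half of replicates reach the limit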;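 note: 0% = cytokine-treated negative control wells and 100% = positive control rescue; higher means more ATP so stronger rescue from cytokine killing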
Mdm2-MdmX inh – inhibitors of human Mdm2-MdmX association, primary screen, cell-based, luminescence, split luciferase, SaOS-2, uHTS; Protein Mdm4 (Homo sapiens) + E3 ubiquitin-protein ligase Mdm2 (Homo sapiens), …; SaOS-2 split-luciferase Mdm2/MdmX complementation; inhibition, % at 8 µM; 3% of 330,000 active;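 active = inhibition of at least 50% at 8 µM in the primary screen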
CSC inhib – cancer stem cell viability inhibitors, primary screen, luminescence. cancer stem cell-like cells viability. inhibition, % at 7.5 µM. 1.1% of 300,000 active. AID 2717, 2010; in the data active = inhibition above about 75%; inconclusive = no clear call, values can overlap the other calls; tested in HMLE shEcad cells
Calb FLC – C. albicans growth inhibition with fluconazole, primary screen, CaCi-2 strain, Alamar Blue fluorescence | C. albicans CaCi-2 (fluconazole-resistant clinical isolate) + fluconazole, 48 h | growth inhibition, % (no concentration beside the values) | 0.57% of 300,000 active;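 active = growth inhibition above about 58% in most replicates, limit read from the data, passing the limit was not always enough; inconclusive = exactly half the replicates above a set limit; inactive = most replicates below a set limit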;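 note: all wells also contain fluconazole at 8 µg/ml as a sub-toxic cotreatment; 0% = median of DMSO wells and 100% = median of geldanamycin control wells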
PP1 counter – PP1-alpha phosphatase inhibitors, primary screen, counter-screen for PP5 inhibitor project, biochemical, fluorescence, OMFP substrate, single point; 0.9% of 320,000 active; inhibition, % at 6.7 µM; AID 2235, 2010; purified PP1alpha; Serine/threonine-protein phosphatase PP1-alpha catalytic subunit (Homo sapiens), P62136;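 active = inhibition above the mean inhibition of all tested compounds plus 3 SD, computed separately for each screening campaign, cut at about 15% in these data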
* hit, by the source's call; u = inconclusive; x = no result shown. Rows were chosen to be rich in hits. Some 4.9% of all compounds tested hit in one or more screens of this group.

SMILES	PP5 inh	Beta apoptosis	Mdm2-MdmX inh	CSC inhib	Calb FLC	PP1 counter
CCC(=O)NC(c1cccs1)c1cc(Cl)c2ccccc2c1O (configuration not stated)	1	-14	12	8	x	1
COC(=O)c1cccc(C23CC4(C2)[C@H](CN(Cc2cccnc2)[C@@H]4c2ccccc2)C3c2ccccc2)c1 (some centres not stated)	3	0	1	23	-6	16*
CNc1ccc(OC)cc1-n1cnc(-c2ccc([N+](=O)[O-])cc2)c1	3	x	17	8	101*	0
O=C(CSc1nc(-c2ccccc2)c(-c2ccccc2)o1)NCCCO	1	x	16	14	15	-3
COc1cccc(-c2nc(SCC(=O)Nc3nc(-c4ccccc4)c(C)s3)[nH]c(=O)c2C#N)c1	1	-1	9	18	u	17*
COc1ccccc1C(CC(=O)Nc1ccc(C)c(C)c1)c1ccc(OC(C)C)cc1 (configuration not stated)	5	20	23	x	-5	1
Cc1cccc(Sc2nc(-c3ccccc3)ncc2C(=O)O)c1	-1	-2	8	15	109*	2
COc1ccc(C(c2c(O)ccc3ccccc23)N2CCOCC2)c(OC)c1 (configuration not stated)	7	-16	-28	101*	87*	0
CC1Cc2ccccc2N1C(=O)c1cccnc1 (configuration not stated)	0	1	2	5	4	-3
COc1ccccc1NC(=O)CSc1nnc(C2CCCCC2)n1C	1	9	-11	-11	-1	-7
O=C(CN1C(=O)CCC1=O)NNc1ccc2ccccc2c1	-2	-9	18	14	100*	0
O=C(NC1(Cc2ccccc2)CCN(CCc2cccs2)C1=O)c1ccccc1 (configuration not stated)	-1	6	-10	-4	x	-6
COc1ccccc1-c1nnc(NC(=O)c2ccc(S(=O)(=O)N(C)CC3CCCO3)cc2)o1 (configuration not stated)	3	-9	1	-6	28	17*
Cc1ccnc(SCC(=O)Nc2sc3c(c2C#N)CCCC3)n1	3	106*	-1	15	-5	-3
CCCCCCCn1c2c(c(=N)c3c1CCC3)CCCC2	x	x	x	x	94*	x
CCOC(=O)Nc1ccc2nc(Sc3ccc(Cl)cc3)sc2c1	3	20	47	85*	2	2
O=C(NCc1ccco1)c1cc(-c2ccccc2)nc2ccccc12	2	4	15	-5	6	1
COc1ccc(C2c3c(-c4cc(Cl)c(C)cc4O)n[nH]c3C(=O)N2Cc2cccnc2)cc1OC (configuration not stated)	4	17	25	6	16	15*
O=C(NCc1ccccc1)C1c2ccccc2Oc2ccccc21	0	-6	0	-15	118*	-2
COc1cccc(C2NC(=O)N(CCCC(=O)O)C(C)=C2C(=O)OCc2ccccc2)c1 (configuration not stated)	1	0	9	19	-6	3
CCOC(=O)c1[nH]c2ccc(F)cc2c1NC(=O)c1ccccc1C(=O)O	x	4	6	-14	85*	x
COc1ccc(C(=O)N/C(=C\c2cn(C)c3ccccc23)C(=O)N2CCOCC2)cc1	2	2	20	3	6	-2
COc1ccc(-c2nc(CSCC(=O)NCCCN3CCCC3=O)c(C)o2)cc1OC	0	5	-7	0	-1	-1
CNc1nnc(SCC(=O)c2cc(C)n(C3CC3)c2C)s1	3	-10	-29	x	x	-1
O=[N+]([O-])c1cc(S(=O)(=O)N2CCCC2)ccc1O	-3	2	2	-12	35	1
SMILES	PP5 inh	Beta apoptosis	Mdm2-MdmX inh	CSC inhib	Calb FLC	PP1 counter
COc1cc(OC)c(NC(=O)c2sc3ncn(CC(=O)N4CCN(c5ccccn5)CC4)c(=O)c3c2C)cc1Cl	0	-2	26	19	6	-1
S=C1NC[C@H](Cc2ccccc2)N1CCCCC1CCCCC1	3	-11	-25	136*	-22	2
O=C(/C=C/c1ccccc1Cl)c1ccccc(=O)c1O	7	60	x	108*	7	13
Cc1ccc(C(=O)Nc2cccc3[nH]c(C(F)(F)F)nc23)cc1	1	78*	3	24	24	1
COc1cc(NC(=O)COc2cc(O)c3c(c2)OC(C)(C)CC3=O)cc(OC)c1OC	4	110*	30	12	3	1
C/C(=N\Nc1ccc([N+](=O)[O-])cc1)c1ccc(O)cc1	5	0	-23	28	113*	5
CC(C)CNC(=O)c1cccc(NC(=O)CCc2ccccc2)c1	0	1	7	-11	-16	-3
Cc1ccc(NC(=O)C2CCC(=O)N2)cc1C (configuration not stated)	2	-7	0	-5	0	-2
O=C1CC(N(CCc2ccccc2)C(=S)Nc2cc(Cl)ccc2Cl)C(=O)N1c1c(Cl)cccc1Cl (configuration not stated)	7	30	31	107*	1	4
COC(=O)c1cc(NC(=O)c2cc(-c3ccccc3Cl)oc2C(F)(F)F)ccc1N1CCOCC1	1	11	36	89*	-1	0
Cc1cc(C)n(-c2nc(NCCO)c3c4c(sc3n2)CCCC4)n1	3	80*	11	-3	-5	-1
CCOc1ccc(Nc2nc(Cc3nnc(SCC(=O)c4ccc(C)c(C)c4)o3)cs2)cc1	5	97*	15	20	-26	14
O=C(Nc1ccc(C(F)(F)F)cc1)N1CCN(c2ccnc3cc(Cl)ccc23)CC1	3	11	14	89*	24	-3
O=C(N/N=C/c1cccc(O)c1)c1ccc(NC(=O)C2CCCCC2)cc1	x	5	30	11	u	x
Cc1ccc(NC(=O)COc2ccccc2)c(NC(=O)c2ccco2)c1	0	-2	44	-5	-2	-5
CCN(C(=O)CSc1nc2ccccc2c(=O)n1CCOC)C1CCS(=O)(=O)C1 (configuration not stated)	0	-1	11	-8	18	-1
CCn1c(CC(=O)Nc2ccc(C)cc2)n[nH]c1=S	0	3	-2	x	-2	-3
Cc1cccc(-c2noc(CN(C)C(=O)c3ccc4c(c3)OCO4)n2)c1	0	x	-12	-14	-1	2
O=C(COC(=O)CCNS(=O)(=O)c1ccccc1)Nc1ccc(OC(F)F)cc1	2	0	16	x	x	1
O=C(CCl)NNC(=O)c1c(O)c2ccccc2[nH]c1=O	7	-6	9	5	5	0
OCCCNc1cc(-c2ccccc2)nc2cc(-c3ccc(F)cc3)nn12	1	18	12	83*	8	2
CC1(C(=O)OCC(=O)N2c3ccccc3Sc3ccccc32)CC1(Cl)Cl (configuration not stated)	1	89*	23	57	44	1
CCCn1c(=N)n(CC(=O)c2ccc([N+](=O)[O-])cc2)c2ccccc21	4	16	18	54	99*	3
Cc1ccc(C)c(NC(=O)c2cc(-c3ccccc3)nn2-c2ccccc2)c1	-1	-3	16	89*	29	0

Screens: PubChem, several laboratories
